Bioassay records from PubChem.
Tg IFNy HTS: T. gondii growth inhibition with IFN-gamma, primary screen, cell-based; Toxoplasma gondii growth in IFN-gamma-treated host cells; hits give low values; activity change, negative = inhibition, % (concentration not given with the values); 69,000 compounds, 3.8% hits; in the data active = activity change below about -70%, passing the limit was not always enough;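 also: host cells are HeLa cells infected with Toxoplasma gondii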
Large screens that a line does not name were inactive; ! = a repeat was not active. Shown is part of a subset that was picked to be rich in hits.

N#Cc1ccncn1	none
O=C(Cn1ncc2c(N3CCN(c4ccccc4)CC3)ncnc21)Nc1ccc(OC(F)(F)F)cc1	none
CCCCN(C)C(=O)c1cnc(-c2noc3cc(NCC4CC4)ccc23)s1	Tg IFNy HTS -82
COc1c(F)cccc1C(=O)N1CCCN2CCC[C@H]2C1	none
CC(C)Cc1noc(C2CCCN(C(=O)c3cc(C4CC4)[nH]n3)C2)n1 (configuration not stated)	none
COc1cccc(NC(=O)Nc2ccc3c(c2)C(=O)N(C)C[C@H](OC)[C@@H](C)CN[C@H](C)CO3)c1	none
Cc1nccn1-c1c(N)cccc1Cl	none
O=C1C(=O)N2C(=C1C(=O)N1CCOCC1)c1ccccc1CC21CCCCC1	Tg IFNy HTS -96.3
Cc1ccc2c(c1C)-n1cccc1C1(CCN(S(=O)(=O)c3cccc(Cl)c3)CC1)N2	none
Cc1cccc(CN(Cc2ccccc2)C(=O)c2ccc3nc(C(F)(F)F)[nH]c3c2)n1	none
COc1ccc(CN(Cc2cccnc2)C(=S)Nc2cccc(Cl)c2)cc1OC	none
c1cc(CN2CC[C@H]3[C@@H]2CCN3CC2CCOCC2)co1	none
O=C(NC1CCCC1)N1CC[C@H]2CN(Cc3cccc(Cl)c3)S(=O)(=O)[C@@H]2CC1	none
O=S(=O)(C1CC1)N1CC[C@@H]2[C@H]1CCN2c1ncc(F)cn1	none
CCOC(=O)c1cn[nH]c1NC(=S)Nc1cccc(C(F)(F)F)c1	none
Cc1ccc(Nc2nc(-c3nnc(-c4ccccc4)o3)nc3ccccc23)cc1F	none
COCc1ncc(CN(C)Cc2cnn(-c3ccccc3)c2)cn1	none
COc1cc(Nc2ncc(F)c(Nc3ccc4c(n3)N(COP(=O)(O)O)C(=O)C(C)(C)O4)n2)cc(OC)c1OC	Tg IFNy HTS -74
COc1cc([C@@H]2c3cc4c(cc3C(OC3OC5COC(C)OC5C(O)C3O)C3OCC(=O)[C@@H]32)OCO4)cc(OC)c1O (some centres not stated)	Tg IFNy HTS -81
c1ccc(Nc2nc(-c3ccccc3)c(-c3ccccc3)s2)cc1	Tg IFNy HTS -105
CSc1cccc(NC(=S)NCc2ccc(F)cc2)c1	none
OCCNc1cc(-c2ccc3c(c2)OCO3)c2cc[nH]c2n1	none
Cc1nc(C(=O)N2CC(=O)N(C3CCCCC3)CC(OCc3ccccc3)C2)cs1 (configuration not stated)	none
CCSc1nc(CC(=O)N(C)Cc2ncc(C)[nH]2)cs1	none
CCCN1CCC(NC(c2nccn2C)C(C)C)CC1 (configuration not stated)	none
CCOc1ccc2cc(-c3cc4c(c(C)n3)c(=O)oc3cc(OCC)ccc34)c(=O)oc2c1	none
O=C(NCCc1ccccn1)Nc1nnc(-c2ccc(F)cc2)s1	none
Cc1nn(CCO)cc1CN1CCN(Cc2ccc(Cl)cc2)CC1	none
O=C1COc2cc3c(cc2N1)NC(=O)CC3c1nccs1 (configuration not stated)	none
CN(CCO)c1ccc(-c2nccn2-c2ccc3cn[nH]c3c2)cc1	none
CCn1c(=O)c(C(=O)Nc2ccncc2)c(O)c2ccccc21	none
O=C(c1cc(-c2ccc(O)cc2)n[nH]1)N1CCC2(CCCO2)CC1	none
Cc1oc(-c2ccccc2)nc1Cn1nnc(-c2nc(-c3ccc(OC(C)C)cc3)no2)c1C	Tg IFNy HTS -80
COc1ccc(C)cc1NC(=O)Cn1c(=O)cc(-c2nc(C3CC3)no2)c2ccccc21	Tg IFNy HTS -87
Cc1oc(C2CCN(C(=O)Nc3cccc(F)c3C)CC2)nc1C(=O)N(C)C	Tg IFNy HTS -79
COc1cc(NC(=O)Nc2ccc(-c3nc(-c4cc(C)ccc4C)co3)cc2)cc(OC)c1OC	none
Cc1occc1C(=O)N1CCC2(CCC2NS(=O)(=O)c2ccccc2)CC1 (configuration not stated)	none
Cc1ccc(S(=O)(=O)N(C)C[C@@H]2Oc3cc(C#CC4CCCC4)ccc3S(=O)(=O)N([C@@H](C)CO)C[C@@H]2C)cc1	Tg IFNy HTS -114
Cc1ccc2c(c1C)-n1cccc1C1(CCN(C(=O)CCC3CCCC3)CC1)N2	none
COc1ccc(N2C(=O)CC(N3CCN(c4nc5ccccc5s4)CC3)C2=O)cc1 (configuration not stated)	none
O=C(NC(=O)c1ccc(C(F)(F)F)cc1)NN1CCCCCC1	Tg IFNy HTS -77
Cc1sc(NC(=O)CSc2nc3cc4c(cc3cc2C#N)OCCO4)c(C#N)c1C	none
COc1ccc(S(=O)(=O)N2CC3CCC2C3Oc2cccnc2)cc1 (configuration not stated)	none
NC(=O)c1csc(-c2cccc(C(=O)O)c2)n1	none
Cc1nc(-c2ccccc2)nc2c1COCC21CCN(c2ncc(F)cn2)C1 (configuration not stated)	none
COc1ccc(S(=O)(=O)Nc2ccc3c(c2)C(=O)N([C@H](C)CO)C[C@H](C)[C@@H](CN(C)S(=O)(=O)c2ccc(Cl)cc2)OCCCC[C@H](C)O3)cc1	Tg IFNy HTS -113
COc1ccc(Cl)cc1C(=O)Nc1cccc2nonc12	none
Cc1ccc(NC(=O)c2nnn(Cc3nc(-c4cccc(Cl)c4)oc3C)c2C)c(Br)c1	none
CN1Cc2c(C(=O)N3CCCCCC3)ncn2-c2ccccc2S1(=O)=O	none
CCCN1C(=O)CCc2cc(NC(=O)c3cc4ccccc4[nH]3)ccc21	none
Brc1ccc2c(c1)C1C=CCC1C(C1CC=CCC1)N2 (configuration not stated)	none
C[C@H](CO)N1C[C@H](C)[C@H](CN(C)Cc2ccc(-c3ccccc3)cc2)Oc2ccc(N(C)C)cc2CC1=O	Tg IFNy HTS -83
O=C(c1ccccc1-n1cncn1)N1C[C@H]2CC=CC[C@H]2C1	none
Cc1ccc(NC(=O)c2nnn(Cc3nc(-c4cccc(Cl)c4)oc3C)c2C)c(Cl)c1	none
CC(=O)C1C(=O)[C@@H]2[C@H]3c4c[nH]c5cccc(c45)C[C@H]3C(C)(C)N2C1=O (some centres not stated)	Tg IFNy HTS -81!
CCC(=O)Nc1ccc(OCC(=O)N(C)C(C)c2ccon2)cc1 (configuration not stated)	none
O=C(O)c1cccnc1CN1CCCCC1CCc1cccc(O)c1 (configuration not stated)	none
O=S(=O)(c1ccc(F)cc1)N1CCCc2ccccc21	none
CO[C@H]1CN(C)C(=O)c2cc(NS(=O)(=O)c3cccc(Cl)c3)ccc2OC[C@@H](C)NC[C@H]1C	none
CCc1ccccc1NC(=O)c1nc(Nc2ccccc2)c2ccccc2n1	none
CN(C)c1ncc2c(n1)[C@H]1CN(Cc3ccccc3F)C[C@@H]1S(=O)(=O)C2	Tg IFNy HTS -103
CSc1nccc(-c2ccc(S(C)(=O)=O)cc2)n1	none
COc1ccc(-c2nc(Cn3ccn4nc(-c5ccc(C)cc5)cc4c3=O)c(C)o2)cc1	none
O=S(=O)(NCCN1CCOCC1)c1cccc(C(F)(F)F)c1	none
Cc1ccc(C(=O)NCCc2sc(-c3cccc(F)c3)nc2C)cc1C	none
CCOc1cccc(C2c3[nH]c4ccccc4c3CCN2C(=O)CCC2CCCC2)c1 (configuration not stated)	none
CCN1c2cc(C)ccc2-n2cccc2C12CCN(C(=O)Nc1ccc(F)cc1F)CC2	none
Cc1sc2nc(C3CCCN(C(=O)c4ccccc4F)C3)[nH]c(=O)c2c1C (configuration not stated)	none
CCCCCCCCc1ccc(CCC(N)(CO)CO)cc1	Tg IFNy HTS -82!
CCOC(=O)c1oc2ccc(CNC3CCCCC3)c(Cl)c2c1C	none
CCC(=O)N1CCC2(CC1)Nc1ccc(Cl)cc1-n1cccc12	none
CC(C)c1noc(-c2cc(=O)n(CC(=O)Nc3ccc4c(c3)OCCO4)c3ccccc23)n1	none
C=CCn1nc(C)c(-c2cc(C(=O)O)[nH]n2)c1C	none
CN[C@@H]1C[C@H]2O[C@@](C)([C@@H]1OC)n1c3ccccc3c3c4c(c5c6ccccc6n2c5c31)C(=O)N[C@H]4O	Tg IFNy HTS -80
CC1CCN(S(=O)(=O)c2ccc3c(c2)CCC(=O)N3CC(=O)NCc2ccc3c(c2)OCO3)CC1	none
Nc1ccccc1NC(=O)c1ccc(CNc2nccc(-c3cccnc3)n2)cc1	Tg IFNy HTS -79.3!
CCOc1ccc(-c2nc(Cn3nnc(C(=O)Nc4ccccc4)c3C)c(C)o2)cc1	none
